# Measurements reported in PubChem BioAssay (NCATS).
# Records with an inconclusive call do not appear. Calls of active or inactive are those of the source. Calls come from the whole dose curve; as a rule, active = well fitted inhibition curve with a large enough effect; inconclusive = small, poorly fitted or top-dose-only effect; inactive = no such curve, though single readings can be large or run the other way.
# Assay: BET inhibitor-based combinations targeting novel dependencies in MECOM-rearranged (r) AML: OCI-AML3 cell line (AID 2202232); note: nearly all actives have a fitted effect of over 35% in size
# Details: CellTiter-Glo luminescence, 48 h; Potency: OCI-AML3 viability; series mostly up to 46 µM
# Source text: Ecotropic viral insertion site 1 (EVI1) is located on chromosome 3q26.2 as part of the MECOM (MDS and EVI1 complex) locus. Under normal hematopoiesis, EVI1 is a regulator of hematopoietic stem cell maintenance and self-renewal and EVI1 levels decrease as the cells differentiate. In approximately 5-10% of de novo acute myeloid leukemia (AML) EVI1 is aberrantly expressed, including Chromosomal inv(3)(q21;q26.2) or t(3;3)(q21;q26.2) alterations (MECOM-r) that account for about 50% of AML with EVI1 overexpression 31. AMLs with high levels of EVI1 have a poor prognosis and an overall survival time averaging between 10-14 months. EVI1 overexpression confers resistance in leukemia cells, highlighting the need to develop new targeted therapies for EVI1 overexpressing AMLs.
# Here, we performed an unbiased chemical drug screening by evaluating the single agent activity of a collection of 2,480 oncology-focused, approved and investigational drugs (NCATS Mechanism Interrogation Plates, MIPE v5.0) against a panel of seven AML cell lines. These included four MECOM-r cell-lines (AML-191, AML-194, UCSD-AML1 and HNT-34) and three non-MECOM-r AMLs (MV4-11, OCI-AML3 and SET-2). Exploiting the mechanistic redundancy built in the library, we identified target-level sensitivities in MECOM-r AML cells and relative activity as compared to other AML subtypes.
# A collection of 2480 mechanistically annotated dugs (MIPE v5.0) was used to screen four 3q26.2 rearranged AML cell lines and three non-3q26.2 rearranged AML cell lines. This library purposely exploits redundancy by including multiple inhibitors of key onco-targets, while simultaneously encompassing mechanistic diversity, targeting more than 800 distinct mechanisms of action. Briefly, cells were seeded in 5 uL of growth media using a Multidrop Combi dispenser into 1536 well white polystyrene tissue culture treated plates (Corning) at a density of 500cells/well. For each cell-line, for each of the 2480 drugs in MIPE v5.0 library, an 11-point dose curve was generated via a 1536 pin-tool. Plates were incubated for 48 hr at standard incubator conditions, covered by a stainless steel gasketed lid to prevent evaporation. Cell viability was determined by luminescence based, Cell Titer Glo assay (Promega). In detail, 3 uL of Cell Titer Glo were added to each well and plates were incubated at room temperature for 15 min with a stainless-steel lid in place. Luminescence readings were taken using a Viewlux (PerkinElmer) with a 2 s exposure time per plate. Compound dose-response curves were normalized to DMSO and empty well controls on each plate. Quantitative drug activity data from dose-response curves was determined utilizing area Under the Curve (AUC) and Z-transformed AUC (Z-AUC, a mean-centering transformation applied to each individual cell-line screened).
# Potency is the fitted concentration of half-maximal effect.
row,SMILES,Potency
1,Cc1ccc(C(C)(O)c2nc3ccccc3s2)c(C)c1 (stereo not given),inactive
2,CCC1(C)CC(=O)NC1=O (stereo not given),inactive
3,CN(C(Cc1ccc(OS(=O)(=O)c2cccc3cnccc23)cc1)C(=O)N1CCN(c2ccccc2)CC1)S(=O)(=O)c1cccc2cnccc12 (stereo not given),inactive
4,CNC(=O)c1ccccc1Nc1nc(Nc2ccc(N3CCOCC3)cc2OC)ncc1Cl,0.833 µM (active)
5,CS(=O)(=O)CCNCc1ccc(-c2ccc3ncnc(Nc4ccc(OCc5cccc(F)c5)c(Cl)c4)c3c2)o1,23.5 µM (active)
6,NS(=O)(=O)OC[C@@H]1C[C@@H](n2ccc3c(N[C@H]4CCc5ccccc54)ncnc32)C[C@@H]1O,0.372 µM (active)
7,O=C(Nc1ncc(-c2cc(C(F)F)nn2-c2c(Cl)cccc2Cl)s1)C1CC1,0.833 µM (active)
8,CCCCCN=C(N)N/N=C/c1c[nH]c2ccc(OC)cc12,8.33 µM (active)
9,O=C1[C@H](CC[C@H](O)c2ccc(F)cc2)[C@@H](c2ccc(O)cc2)N1c1ccc(F)cc1,20.9 µM (active)
10,COc1cccc(Nc2c(C(N)=O)cnc3c(C)cc(S(=O)(=O)c4cccc(C(=O)N(C)C)c4)cc23)c1,16.6 µM (active)
11,COc1ccc(C=Cc2cc(OC)c(OC)c(OC)c2)cc1NC(=O)[C@H](N)CO,0.296 µM (active)
12,CC[C@@H]1C(=O)N(C)c2cnc(Nc3ccc(C(=O)NC4CCN(C)CC4)cc3OC)nc2N1C1CCCC1,0.0525 µM (active)
13,O=C(Cc1ccc(-c2ccc(OCCN3CCOCC3)cc2)cn1)NCc1ccccc1,0.105 µM (active)
14,Cc1ccc(Nc2nccc(N(C)c3ccc4c(C)n(C)nc4c3)n2)cc1S(N)(=O)=O,16.6 µM (active)
15,O=C(Nc1ccc(S(=O)(=O)N2CCOCC2)cc1)c1cc(Cl)ccc1NS(=O)(=O)c1ccc(Cl)s1,inactive
16,O=C1CN2Cc3c(ccc(Cl)c3Cl)N=C2N1,inactive
17,O=C(CCN1CCN(C(=O)OCc2cc(Cl)cc(Cl)c2)CC1)c1ccc2[nH]c(=O)oc2c1,18.6 µM (active)
18,Cc1sc2c(c1C)C(c1ccc(Cl)cc1)=N[C@@H](CC(=O)Nc1ccc(OCCOCCOCCOCCNc3cccc4c3C(=O)N(C3CCC(=O)NC3=O)C4=O)cc1)c1nnc(C)n1-2 (stereo not given in full),0.0332 µM (active)
19,Cc1ccc(O)c(C(CCN(C(C)C)C(C)C)c2ccccc2)c1 (stereo not given),inactive
20,COc1ccc2c(OCc3nnc4ccc(-c5ccccc5)nn34)ccnc2c1,inactive

row,SMILES,Potency
1,CC(C)c1ccc2oc3nc(N)c(C(=O)O)cc3c(=O)c2c1,14.8 µM (active)
2,CC(C)[C@H](CO)Nc1nc(Nc2ccc(C(=O)O)c(Cl)c2)c2ncn(C(C)C)c2n1,inactive
3,O=S(=O)(O)CCSSCCS(=O)(=O)O,inactive
4,COC(=O)N1CC2(CC2)C[C@H](C(=O)NO)[C@H]1C(=O)N1CCN(c2ccccc2)CC1,inactive
5,CO[C@@H]1COCC[C@@H]1N[C@@H]1CC[C@@](C(=O)N2CCc3ncc(C(F)(F)F)cc3C2)(C(C)C)C1,inactive
6,N#Cc1ccnc(Nc2cc(C3CCN(C4COC4)CC3)cc(N3CCC(F)(F)C3)n2)c1,8.33 µM (active)
7,NC(=O)Nc1cc(-c2cccc(F)c2)sc1C(=O)N[C@H]1CCCNC1,0.468 µM (active)
8,COc1cc2c(cc1OCCCN1CCCC1)N=C(N)C21CCC1,inactive
9,NC(=O)c1cccc(N)c1,inactive
10,O=C(O)[C@@H](c1ccc(OCc2ccc3ccccc3n2)cc1)C1CCCC1,inactive
11,COc1ccccc1N1CCN(CCN(C(=O)C2CCCCC2)c2ccccn2)CC1,inactive
12,Cc1ccc(C(=O)Nc2ccc(CN3CCN(C)CC3)c(C(F)(F)F)c2)cc1C#Cc1cnc2cccnn12,1.86 µM (active)
13,CCS(=O)(=O)N1CCN(c2ccc(Nc3ncc(C(N)=O)c(NC4CC4)n3)cc2)CC1,13.2 µM (active)
14,Cc1c(F)cc(C(=O)NC2CC2)cc1-c1c(F)cn2c(C(C)(C)C)nnc2c1F,inactive
15,COc1cc(C(=O)NS(=O)(=O)c2ccccc2C)ccc1Cc1cn(C)c2ccc(NC(=O)OC3CCCC3)cc12,inactive
16,COc1cc(C(=O)NC2CCN(C)CC2)ccc1Nc1ncc2c(n1)N(C1CCCC1)CCC(=O)N2C(C)C,14.8 µM (active)
17,CC(C)OC(=O)C1=CN(C(=O)c2ccc(F)c(F)c2)CC(C)(C)c2c1[nH]c1ccccc21,inactive
18,COC(=O)Nc1nc2ccc(C(=O)c3ccc(F)cc3)cc2[nH]1,0.59 µM (active)
19,COc1cc(OC)c(C(=O)CCCN2CCCC2)c(OC)c1,inactive
20,O=C(Nc1cc(C(F)(F)F)cc(C(F)(F)F)c1)c1cc(Cl)ccc1O,2.09 µM (active)
